28 compounds from PubChem BioAssay AID448 (National Center for Advancing Translational Sciences (NCATS), 2006) can be followed below.

Screen size: about 65,000 compounds; about 45 (0.07%) were called active. Not all results are given here. Unmarked numbers belong to inactive results. Calls follow the shape of the full dose curve. Some results are limits rather than exact numbers.
Potency is read from the fitted curve at half-maximal effect.

In the test the test system is Schistosoma mansoni peroxiredoxin 2 (Prx2). As to the kind of experiment: Schistosoma Mansoni Peroxiredoxins (Prx2). Particulars: S. mansoni Prx2 activity coupled to TGR/GSH (TGR is thioredoxin glutathione reductase), NADPH fluorescence loss, qHTS. The source says:
NIH Molecular Libraries Screening Centers Network [MLSCN]
NIH Chemical Genomics Center [NCGC]
David Williams [Illinois State University]
Schistosoma mansoni, a causative agent of schistosomiasis, resides in the bloodstream of their host up to 30 years without being eliminated by the host immune attack. One proposed survival mechanism is the production of an antioxidant "firewall" that neutralizes the oxidative assault of the host's immune attack. Schistosoma mansoni peroxiredoxins (Prx) are important parasite antioxidant proteins that play a crucial role in redox balance mechanisms. […] First, the proteins are essential for the parasite survival. […] Third, the protein(s) is amenable for study at the molecular level and can be produced in bacteria in large quantities, in soluble and active form. Inhibition of Prx activity was screened in a coupled-enzyme format with reducing equivalents being transferred from NADPH to […] intermediate via thioredoxin/glutathione reductase (TGR)-catalyzed reaction, then from thioredoxin to hydrogen peroxide via Prx-catalyzed electron transfer. A decrease in the fluorescence intensity of NADPH was used to measure the enzyme activity. Purified S. mansoni TGR and Prx were provided by Professor David L. Williams, Illinois State University.
NCGC Assay Protocol Summary:
100 mM phosphate buffer, pH 7.4, 10 mM EDTA, 0.01% Tween-20.
100 uM NADPH/25 nM TGR/700 uM GSH/50 nM Prx2 mixture in columns 1, 2, 5-48. Titration of control potassium antimonyl tartrate (PAT, from 1 mM, then 1:5) pin-transferred to lower half of column 2. Column 1 and upper half of column 2 are neutral (100% activity).
Three uL of reagents were dispensed to 1536-well Greiner black plates. Compounds and controls (20 nL) were transferred via Kalypsys PinTool. The plates were incubated for 15 min at room temperature, and then a 1 uL aliquot of 400 uM NADPH/700 uM GSH was added, immediately followed by a 1uL aliquot of 2.5 mM H2O2 (to start the reaction). The plate was transferred to ViewLux (Perkin-Elmer) High-throughput CCD imager where kinetic measurements (every 30 sec, for a total of 8 min) of NADPH fluorescence were taken using 365 nm excitation/450 nm emission filter set. During dispense, enzyme-containing reagent bottles were kept submerged into 4 deg C water bath to minimize degradation.
Keywords: NIH Roadmap, MLSCN, MLI, MLSMR, David Williams, Peroxyredoxin, Schistosoma mansoni, prx2, prx, , qHTS, NCGC
Regarding `O=C(O)CS(=O)c1ccc2c3c(cccc13)C(=O)c1ccccc1-2` (stereo not drawn), the Potency was over 57 µM.

In the case of `CC(C)NC(=O)N1CC[C@@]2(CCCN(C(=O)c3cccn3C)C2)C1`, the Potency is over 57 µM. In the case of `COC(=O)N1CCC2(CCCN(c3ccncc3)C2)CC1`, the Potency is over 57 µM. For the compound `COCCNc1ncnc2ccc(-c3cccnc3)cc12`, the Potency was over 57 µM.

Regarding `Cc1nc2cnc(N3CCN(C)CC3)nc2n(C[C@H]2CCCO2)c1=O`, the Potency is over 57 µM. Regarding `COc1ccc2[nH]cc(CCNc3cc(-c4ccccc4CN(C)C)ncn3)c2c1`, the Potency is over 57 µM. The figure for `COc1ccc(CNc2ncncc2-c2ccccc2OC)c(OC)c1` is over 57 µM; for `COc1ccccc1-c1nc(N2CCN(C)CC2)c2ccccc2n1` it is over 57 µM. In the case of `C[C@]12CC[C@@H]3C(=CCc4cc(O)ccc43)[C@@H]1CCC2=O`, the Potency is over 57 µM. For the compound `CC(N)=NCc1cccc(CN)c1`, the Potency is over 57 µM. Take `CN=C(NC#N)NCCSCc1nc[nH]c1C`: the Potency was over 57 µM. The result for `ClC(Cl)(Cl)C(N1CCN(c2ccccc2)CC1)N1CCN(c2ccccc2)CC1` reads over 57 µM; that for `COc1cccc(Cn2c(=O)cnc3cncnc32)c1`, over 57 µM. On to `Cc1ccc(NC(=O)c2cccc(N(C)C)c2)cc1NC(=O)c1ccc(O)cc1`, for which the Potency is over 57 µM. As for `COc1ccc(Oc2ncc3nc(C)c(=O)n(-c4ccccc4)c3n2)cc1`, the Potency was over 57 µM. For the compound `CC1=CC(=O)C2=C(C)C[C@H](O)[C@@H]3[C@@H](OC(=O)[C@H]3C)[C@H]12`, the Potency is over 57 µM. Regarding `Cc1cnc(CNc2cc(-c3c(C)noc3C)ncn2)cn1`, the Potency was over 57 µM.

As to `COCCn1c(=O)c(-c2cc(F)cc(F)c2)nc2cnc(N3CCNCC3)nc21`, the Potency was over 57 µM. For the compound `CCCC(C(=O)OCCN(CC)CC)(c1ccccc1)c1ccccc1`, the Potency is over 57 µM. Turning to `O=c1cnc2cnc(Nc3ccccc3)nc2n1Cc1ccc(F)cc1`, the Potency was over 57 µM. As for `O=C1C(c2ccccn2)=[N+]([O-])c2ccccc21`, the Potency is over 57 µM. `CN(Cc1ccco1)c1ncncc1-c1ccoc1`: the Potency was over 57 µM. `C[C@H]1O[C@@H](CC(=O)O)Cc2c1c(O)c1c(O)cc(-c3cc(=O)c4c(=O)c5c(c(=O)c=4c3=O)C[C@H](CC(=O)O)O[C@@H]5C)c(O)c1c2O`: the Potency was over 57 µM. `NS(=O)(=O)c1cc(Cl)c(Cl)c(S(N)(=O)=O)c1`: the Potency was over 57 µM.

Turning to `CCC(C)(C)N=C(NC#N)Nc1cccnc1`, the Potency was over 57 µM. `COc1ccc(CNc2ncncc2-c2ccccc2C)c(OC)c1`: the Potency was over 57 µM. Take `Cn1cc(-c2nc3cnc(N4CCNCC4)nc3n(CCc3ccccc3)c2=O)c2ccccc21`: the Potency is over 57 µM. For `CN(C)c1ccc(-c2nc(NCCN3CCOCC3)c3ccccc3n2)cc1`, the Potency was over 57 µM.
